About 7,900 targets were measured; listed, in parts, are those with a hit and a random draw of the rest. About 0.6% of all pairs of compound and target were hits.
Tests used:
Assay in all cases: log2 fold change, soluble protein after heating vs DMSO (PISA); higher = thermal stabilisation; K562 cells, 10 uM, 30 min; active = over 0.2 and 3.5 SD of the protein, either way, in both replicates (recomputed)
[1] = compound: COC1=CC=C(C=C1)CN2C=CC3=C2C=C(C=C3)C(=O)NO
Method in brief: (§1)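 K562 cells at 2×10^6 cells/mL were treated with 10 μM compound for 30 min. Aliquots were heated for 3 min across 48°C-58°C, pooled, and extracted in PBS with 0.5% NP-40 at 4°C; soluble protein was the supernatant after 21,000xg for 90 min. Soluble protein was quantified by TMTpro 16plex LC-MS/MS with channel sums equalised, and reported as log2 fold change in thermal stability against DMSO controls, with values from duplicates.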

filanesib = compound: CON(C)C(=O)N1N=C(c2cc(F)ccc2F)S[C@@]1(CCCN)c1ccccc1 [filanesib]
Method in brief: as §1

zotarolimus = compound: CO[C@H]1C[C@@H]2CC[C@@H](C)[C@@](O)(O2)C(=O)C(=O)N2CCCC[C@H]2C(=O)O[C@H]([C@H](C)C[C@@H]2CC[C@H](n3cnnn3)[C@H](OC)C2)CC(=O)[C@H](C)/C=C(\C)[C@@H](O)[C@@H](OC)C(=O)[C@H](C)C[C@H](C)/C=C/C=C/C=C/1C [zotarolimus]
Method in brief: as §1

idasanutlin = compound: COc1cc(C(=O)O)ccc1NC(=O)[C@@H]1N[C@@H](CC(C)(C)C)[C@](C#N)(c2ccc(Cl)cc2F)[C@H]1c1cccc(Cl)c1F [idasanutlin]
Method in brief: as §1

alisertib = compound: COc1cc(Nc2ncc3c(n2)-c2ccc(Cl)cc2C(c2c(F)cccc2OC)=NC3)ccc1C(=O)O [alisertib]
Method in brief: as §1

[2] = compound: COc1cc2nc(-c3cc(F)ccc3O)nc(N[C@@H]3CNC[C@H]3C(C)(C)O)c2cc1OC
Method in brief: as §1

gefitinib = compound: COc1cc2ncnc(Nc3ccc(F)c(Cl)c3)c2cc1OCCCN1CCOCC1 [gefitinib]
Method in brief: as §1

[3] = compound: COc1cccc2cc(-c3nc([C@H]4CC[C@H](C(=O)O)CC4)n4ncnc(N)c34)[nH]c12
Method in brief: as §1

lapatinib = compound: CS(=O)(=O)CCNCc1ccc(-c2ccc3ncnc(Nc4ccc(OCc5cccc(F)c5)c(Cl)c4)c3c2)o1 [lapatinib]
Method in brief: as §1

pictilisib = compound: CS(=O)(=O)N1CCN(Cc2cc3nc(-c4cccc5[nH]ncc45)nc(N4CCOCC4)c3s2)CC1 [pictilisib]
Method in brief: as §1

[4] = compound: CS(=O)(=O)c1ccc(-c2cnc(N)c(C(=O)Nc3ccccc3)n2)cc1
Method in brief: as §1

crizotinib = compound: C[C@@H](Oc1cc(-c2cnn(C3CCNCC3)c2)cnc1N)c1c(Cl)ccc(F)c1Cl [crizotinib]
Method in brief: as §1

[5] = compound: C[C@@H]1COCCN1C2=NC(=NC(=C2)C3(CC3)S(=O)(=O)C)C4=C5C=CNC5=CC=C4
Method in brief: as §1

[6] = compound: C[C@H](C1=CC=C(C=C1)C(=O)NC2=C3C=CNC3=NC=C2)N
Method in brief: as §1

duvelisib = compound: C[C@H](Nc1ncnc2nc[nH]c12)c1cc2cccc(Cl)c2c(=O)n1-c1ccccc1 [duvelisib]
Method in brief: as §1

gandotinib = compound: Cc1cc(Nc2cc(CN3CCOCC3)c3nc(C)c(Cc4ccc(Cl)cc4F)n3n2)n[nH]1 [gandotinib]
Method in brief: as §1

tozasertib = compound: Cc1cc(Nc2cc(N3CCN(C)CC3)nc(Sc3ccc(NC(=O)C4CC4)cc3)n2)n[nH]1 [tozasertib]
Method in brief: as §1

[7] = compound: Cc1cc(SCc2sc(-c3ccc(C(F)(F)F)cc3)nc2C)ccc1OCC(=O)O
Method in brief: as §1

doramapimod = compound: Cc1ccc(-n2nc(C(C)(C)C)cc2NC(=O)Nc2ccc(OCCN3CCOCC3)c3ccccc23)cc1 [doramapimod]
Method in brief: as §1

ispinesib = compound: Cc1ccc(C(=O)N(CCCN)[C@@H](c2nc3cc(Cl)ccc3c(=O)n2Cc2ccccc2)C(C)C)cc1 [ispinesib]
Method in brief: as §1

Measured: log2 fold change

SLC30A10 (UniProt Q6XR72)
Chain of UniProt Q6XR72 (Q6XR72 whole entry, looked up): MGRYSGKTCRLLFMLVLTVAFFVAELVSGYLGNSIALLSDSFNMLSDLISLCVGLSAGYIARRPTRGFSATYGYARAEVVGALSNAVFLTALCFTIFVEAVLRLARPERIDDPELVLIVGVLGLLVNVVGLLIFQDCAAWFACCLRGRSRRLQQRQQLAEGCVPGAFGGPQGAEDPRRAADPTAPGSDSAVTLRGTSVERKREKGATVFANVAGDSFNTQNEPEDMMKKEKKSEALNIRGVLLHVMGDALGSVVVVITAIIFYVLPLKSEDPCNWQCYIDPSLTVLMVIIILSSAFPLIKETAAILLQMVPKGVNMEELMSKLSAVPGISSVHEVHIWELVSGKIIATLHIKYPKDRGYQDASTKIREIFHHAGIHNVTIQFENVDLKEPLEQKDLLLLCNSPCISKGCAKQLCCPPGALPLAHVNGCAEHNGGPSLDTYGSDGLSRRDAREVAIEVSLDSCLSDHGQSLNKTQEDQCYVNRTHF
inactive: [1] 0.06 | filanesib 0.032 | zotarolimus -0.02 | idasanutlin 0.005 | alisertib -0.12 | [2] 0.003 | gefitinib 0.095 | [3] 0.032 | lapatinib 0.001 | pictilisib 0.095 | [4] 0.11 | crizotinib 0.192 | [5] 0.178 | [6] -0.001 | duvelisib 0.079 | gandotinib -0.078 | tozasertib -0.062 | [7] -0.046 | doramapimod 0.035 | ispinesib 0.077

TBK1 (UniProt Q9UHD2)
Chain of UniProt Q9UHD2 (Q9UHD2 whole entry, looked up): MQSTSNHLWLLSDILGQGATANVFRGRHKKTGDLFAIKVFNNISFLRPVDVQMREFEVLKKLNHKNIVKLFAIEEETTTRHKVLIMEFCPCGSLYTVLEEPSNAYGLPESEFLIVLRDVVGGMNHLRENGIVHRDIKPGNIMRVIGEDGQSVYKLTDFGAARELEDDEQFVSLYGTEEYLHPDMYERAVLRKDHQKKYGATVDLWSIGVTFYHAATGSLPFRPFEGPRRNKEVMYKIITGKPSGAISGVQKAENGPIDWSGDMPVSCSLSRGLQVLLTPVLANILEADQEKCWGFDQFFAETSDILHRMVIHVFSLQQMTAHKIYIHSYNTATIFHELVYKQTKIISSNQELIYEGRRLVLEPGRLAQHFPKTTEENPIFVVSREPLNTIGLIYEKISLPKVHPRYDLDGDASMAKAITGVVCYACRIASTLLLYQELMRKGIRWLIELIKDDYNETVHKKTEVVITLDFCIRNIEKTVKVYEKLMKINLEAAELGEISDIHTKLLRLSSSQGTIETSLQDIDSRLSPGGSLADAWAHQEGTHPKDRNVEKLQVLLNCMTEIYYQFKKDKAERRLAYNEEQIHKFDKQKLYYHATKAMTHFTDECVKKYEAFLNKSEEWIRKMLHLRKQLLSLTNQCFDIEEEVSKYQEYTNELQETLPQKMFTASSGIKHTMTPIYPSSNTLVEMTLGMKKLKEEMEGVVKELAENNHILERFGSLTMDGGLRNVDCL
inactive: [1] -0.06 | filanesib 0.05 | zotarolimus -0.037 | idasanutlin 0.046 | alisertib 0.064 | [2] 0.087 | gefitinib -0.098 | [3] 0.08 | lapatinib -0.018 | pictilisib 0.009 | [4] -0.027 | [5] -0.021 | [6] 0.043 | duvelisib 0.082 | gandotinib 0.237 | tozasertib 0.129 | [7] 0.175 | doramapimod 0.013 | ispinesib -0.18
active: crizotinib 0.489

SRP68 (UniProt Q9UHB9)
Chain of UniProt Q9UHB9 (Q9UHB9 whole entry, looked up): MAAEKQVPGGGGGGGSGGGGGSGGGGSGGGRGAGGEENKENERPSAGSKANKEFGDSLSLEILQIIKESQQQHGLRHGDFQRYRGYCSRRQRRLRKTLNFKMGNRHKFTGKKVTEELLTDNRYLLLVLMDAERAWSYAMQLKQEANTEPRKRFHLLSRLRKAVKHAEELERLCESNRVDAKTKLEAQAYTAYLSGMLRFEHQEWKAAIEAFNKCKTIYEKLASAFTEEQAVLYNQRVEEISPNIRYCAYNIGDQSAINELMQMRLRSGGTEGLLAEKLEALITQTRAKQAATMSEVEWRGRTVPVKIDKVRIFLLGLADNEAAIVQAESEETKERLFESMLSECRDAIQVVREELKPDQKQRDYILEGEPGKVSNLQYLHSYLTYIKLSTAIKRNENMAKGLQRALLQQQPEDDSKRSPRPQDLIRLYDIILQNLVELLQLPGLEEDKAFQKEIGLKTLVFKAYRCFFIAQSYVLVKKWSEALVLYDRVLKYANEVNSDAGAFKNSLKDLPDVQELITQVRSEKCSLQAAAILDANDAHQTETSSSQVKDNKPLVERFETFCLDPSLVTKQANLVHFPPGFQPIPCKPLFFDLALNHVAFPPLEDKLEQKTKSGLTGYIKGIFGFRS
inactive: [1] 0.024 | filanesib 0.066 | zotarolimus 0.043 | idasanutlin -0.036 | alisertib -0.029 | [2] 0.016 | gefitinib 0.008 | [3] -0.126 | lapatinib -0.011 | pictilisib -0.054 | [4] 0.004 | crizotinib -0.134 | [5] -0.02 | [6] 0.15 | duvelisib -0.017 | gandotinib -0.064 | tozasertib 0.054 | [7] 0.112 | doramapimod 0.029 | ispinesib -0.209

TCERG1 (UniProt O14776)
Chain of UniProt O14776 (O14776 whole entry, looked up): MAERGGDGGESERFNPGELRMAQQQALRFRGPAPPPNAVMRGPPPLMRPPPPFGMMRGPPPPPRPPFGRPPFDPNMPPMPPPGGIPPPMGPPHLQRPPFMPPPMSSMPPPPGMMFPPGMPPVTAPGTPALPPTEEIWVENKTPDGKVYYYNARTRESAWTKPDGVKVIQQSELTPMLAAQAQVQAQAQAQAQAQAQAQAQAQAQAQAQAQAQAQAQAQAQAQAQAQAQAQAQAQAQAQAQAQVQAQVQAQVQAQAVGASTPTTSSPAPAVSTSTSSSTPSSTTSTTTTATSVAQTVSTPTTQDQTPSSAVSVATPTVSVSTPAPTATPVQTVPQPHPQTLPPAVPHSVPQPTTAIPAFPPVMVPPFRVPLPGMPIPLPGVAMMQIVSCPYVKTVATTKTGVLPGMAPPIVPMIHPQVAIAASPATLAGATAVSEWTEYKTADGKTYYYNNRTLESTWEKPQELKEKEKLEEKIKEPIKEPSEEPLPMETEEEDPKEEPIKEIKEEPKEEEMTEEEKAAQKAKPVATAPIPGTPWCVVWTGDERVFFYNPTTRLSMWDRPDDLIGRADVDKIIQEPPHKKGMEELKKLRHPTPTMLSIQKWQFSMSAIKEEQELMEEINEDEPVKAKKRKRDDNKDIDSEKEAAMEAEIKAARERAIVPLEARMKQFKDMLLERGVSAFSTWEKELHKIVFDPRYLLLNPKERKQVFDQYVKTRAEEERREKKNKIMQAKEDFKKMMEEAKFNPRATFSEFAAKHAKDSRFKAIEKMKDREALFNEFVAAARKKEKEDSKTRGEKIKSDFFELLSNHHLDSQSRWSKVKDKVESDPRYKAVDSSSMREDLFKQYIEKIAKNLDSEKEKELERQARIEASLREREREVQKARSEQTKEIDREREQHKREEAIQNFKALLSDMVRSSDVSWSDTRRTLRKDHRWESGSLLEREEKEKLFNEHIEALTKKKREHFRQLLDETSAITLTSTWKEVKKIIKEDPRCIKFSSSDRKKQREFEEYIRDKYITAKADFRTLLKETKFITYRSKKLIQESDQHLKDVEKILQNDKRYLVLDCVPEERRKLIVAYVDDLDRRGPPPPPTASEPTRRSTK
inactive: [1] 0.104 | filanesib -0.008 | zotarolimus 0.025 | idasanutlin -0.087 | alisertib 0.043 | [2] 0.054 | gefitinib 0.073 | [3] -0.003 | lapatinib -0.036 | pictilisib 0 | [4] 0.079 | crizotinib 0.073 | [5] 0.125 | [6] -0.063 | duvelisib 0.138 | gandotinib -0.057 | tozasertib 0.112 | [7] 0.179 | doramapimod -0.079 | ispinesib 0.015

SNX5 (UniProt Q9Y5X3)
inactive: [1] -0.06 | filanesib -0.172 | zotarolimus 0.015 | idasanutlin -0.015 | alisertib -0.012 | [2] -0.066 | gefitinib -0.136 | [3] 0.008 | lapatinib 0.01 | pictilisib -0.085 | [4] -0.075 | [5] 0.022 | [6] -0.014 | duvelisib -0.145 | gandotinib -0.138 | tozasertib -0.071 | [7] 0.036 | doramapimod -0.019 | ispinesib -0.236
active: crizotinib -0.32

SLC25A4 (UniProt P12235)
Chain of UniProt P12235 (P12235 whole entry, looked up): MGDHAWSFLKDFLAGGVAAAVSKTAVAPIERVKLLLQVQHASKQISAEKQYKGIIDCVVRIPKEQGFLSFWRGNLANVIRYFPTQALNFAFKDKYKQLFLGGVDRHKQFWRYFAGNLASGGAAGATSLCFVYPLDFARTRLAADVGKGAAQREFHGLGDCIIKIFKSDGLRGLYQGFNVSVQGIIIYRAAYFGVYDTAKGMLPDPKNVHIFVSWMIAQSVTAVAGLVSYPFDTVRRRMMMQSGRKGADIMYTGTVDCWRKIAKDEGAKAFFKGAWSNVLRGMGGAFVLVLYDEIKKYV
inactive: [1] -0.012 | filanesib -0.024 | zotarolimus -0.018 | idasanutlin 0.003 | alisertib 0.014 | [2] 0.039 | gefitinib 0.006 | [3] -0.012 | lapatinib -0.026 | pictilisib 0.115 | [4] 0.004 | crizotinib 0.112 | [5] 0.093 | [6] 0.01 | duvelisib 0.012 | gandotinib -0.004 | tozasertib -0.072 | [7] -0.034 | doramapimod -0.053 | ispinesib 0.028

SSX2 (UniProt Q16385)
Chain of UniProt Q16385 (Q16385 whole entry, looked up): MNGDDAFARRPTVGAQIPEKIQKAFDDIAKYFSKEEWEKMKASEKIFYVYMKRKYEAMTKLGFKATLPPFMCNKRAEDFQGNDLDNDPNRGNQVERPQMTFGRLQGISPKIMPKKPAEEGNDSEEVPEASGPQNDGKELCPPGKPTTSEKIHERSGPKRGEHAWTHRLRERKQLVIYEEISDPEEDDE
inactive: [1] 0.083 | filanesib 0.009 | zotarolimus -0.014 | idasanutlin -0.021 | alisertib 0.035 | [2] 0.025 | gefitinib 0.032 | [3] 0.004 | lapatinib -0.011 | pictilisib 0.064 | [4] -0.024 | crizotinib 0.062 | [5] 0.05 | [6] 0.053 | duvelisib 0.036 | gandotinib -0.003 | tozasertib 0.031 | [7] -0.009 | doramapimod -0.043 | ispinesib -0.029

SNX3 (UniProt O60493)
Chain of UniProt O60493 (O60493 whole entry, looked up): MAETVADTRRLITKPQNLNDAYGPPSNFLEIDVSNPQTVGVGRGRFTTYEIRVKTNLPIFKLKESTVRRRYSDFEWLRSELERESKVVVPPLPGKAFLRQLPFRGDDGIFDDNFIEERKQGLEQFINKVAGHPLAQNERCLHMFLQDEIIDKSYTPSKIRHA
active: duvelisib -0.385
inactive: [1] -0.049 | filanesib 0.012 | zotarolimus 0.022 | idasanutlin 0.075 | alisertib 0.074 | [2] -0.08 | gefitinib 0.01 | [3] 0.056 | lapatinib -0.026 | pictilisib -0.03 | [4] -0.035 | crizotinib -0.106 | [5] 0.062 | [6] 0.048 | gandotinib -0.164 | tozasertib -0.023 | [7] 0.085 | doramapimod 0.04 | ispinesib -0.141

THRAP3 (UniProt Q9Y2W1)
Chain of UniProt Q9Y2W1 (Q9Y2W1 whole entry, looked up): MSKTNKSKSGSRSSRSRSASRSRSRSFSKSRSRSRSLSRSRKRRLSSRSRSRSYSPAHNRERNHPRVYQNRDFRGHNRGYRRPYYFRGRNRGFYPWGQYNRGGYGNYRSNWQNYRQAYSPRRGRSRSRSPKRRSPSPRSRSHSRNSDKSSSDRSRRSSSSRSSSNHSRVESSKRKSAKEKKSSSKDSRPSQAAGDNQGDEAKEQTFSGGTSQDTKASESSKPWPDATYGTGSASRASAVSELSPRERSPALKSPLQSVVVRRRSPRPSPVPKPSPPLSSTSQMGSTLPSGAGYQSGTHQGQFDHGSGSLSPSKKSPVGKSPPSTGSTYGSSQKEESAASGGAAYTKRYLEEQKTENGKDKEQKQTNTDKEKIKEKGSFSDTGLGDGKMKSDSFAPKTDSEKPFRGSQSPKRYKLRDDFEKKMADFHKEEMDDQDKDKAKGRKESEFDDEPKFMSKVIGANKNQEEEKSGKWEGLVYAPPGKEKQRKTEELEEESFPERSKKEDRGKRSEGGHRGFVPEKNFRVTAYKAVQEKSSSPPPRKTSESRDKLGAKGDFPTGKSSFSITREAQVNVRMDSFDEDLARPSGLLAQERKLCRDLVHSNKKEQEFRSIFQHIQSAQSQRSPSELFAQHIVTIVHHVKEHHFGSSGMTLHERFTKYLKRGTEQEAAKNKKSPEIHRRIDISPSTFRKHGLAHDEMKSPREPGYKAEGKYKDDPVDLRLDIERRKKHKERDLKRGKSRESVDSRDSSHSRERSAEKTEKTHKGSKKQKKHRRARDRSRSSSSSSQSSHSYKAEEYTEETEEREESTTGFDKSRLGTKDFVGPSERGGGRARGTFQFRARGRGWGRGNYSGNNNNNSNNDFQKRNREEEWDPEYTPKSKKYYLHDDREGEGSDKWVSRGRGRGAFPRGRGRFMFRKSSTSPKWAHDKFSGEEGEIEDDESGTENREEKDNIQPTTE
inactive: [1] 0.087 | filanesib 0.155 | zotarolimus -0.117 | idasanutlin 0.12 | alisertib -0.095 | [2] -0.127 | gefitinib 0.15 | [3] 0.13 | lapatinib 0.066 | pictilisib 0.005 | [4] 0.014 | crizotinib 0.04 | [5] 0.019 | [6] -0.111 | duvelisib 0.044 | gandotinib -0.003 | tozasertib -0.078 | [7] -0.071 | doramapimod 0.133 | ispinesib -0.043

STIM1 (UniProt Q13586)
inactive: [1] 0.048 | filanesib -0.123 | zotarolimus 0.041 | idasanutlin 0.02 | alisertib -0.029 | [2] -0.218 | gefitinib 0 | [3] 0.037 | lapatinib -0.011 | pictilisib 0.036 | [4] 0.015 | crizotinib -0.07 | [5] 0.087 | [6] -0.028 | duvelisib 0.014 | gandotinib -0.008 | tozasertib -0.018 | [7] 0.057 | doramapimod 0.011 | ispinesib -0.233

SLC30A7 (UniProt Q8NEW0)
Chain of UniProt Q8NEW0 (Q8NEW0 whole entry, looked up): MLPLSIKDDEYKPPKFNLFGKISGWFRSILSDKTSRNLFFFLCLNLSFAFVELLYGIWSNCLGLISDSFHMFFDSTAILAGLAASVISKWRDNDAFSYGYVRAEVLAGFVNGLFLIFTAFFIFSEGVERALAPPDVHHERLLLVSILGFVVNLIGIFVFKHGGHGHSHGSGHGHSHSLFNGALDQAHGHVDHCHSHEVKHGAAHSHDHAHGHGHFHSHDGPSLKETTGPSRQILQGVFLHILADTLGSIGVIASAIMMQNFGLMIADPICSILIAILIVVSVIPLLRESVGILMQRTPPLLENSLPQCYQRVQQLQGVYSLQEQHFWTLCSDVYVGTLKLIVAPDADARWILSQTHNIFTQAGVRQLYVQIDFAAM
inactive: [1] -0.105 | filanesib -0.086 | zotarolimus -0.025 | idasanutlin -0.121 | alisertib -0.019 | [2] 0.088 | gefitinib 0.017 | [3] 0.184 | lapatinib -0.013 | pictilisib 0.028 | [4] -0.01 | crizotinib 0.014 | [5] -0.022 | [6] -0.048 | duvelisib 0.081 | tozasertib -0.05 | [7] -0.007 | doramapimod -0.057 | ispinesib -0.016
active: gandotinib -0.348

TBRG4 (UniProt Q969Z0)
active: crizotinib -0.676
inactive: [1] 0.062 | filanesib -0.551 | zotarolimus -0.007 | idasanutlin -0.021 | alisertib 0.032 | [2] -0.274 | gefitinib -0.121 | [3] 0.073 | lapatinib -0.051 | pictilisib -0.036 | [4] -0.041 | [5] 0.137 | [6] -0.005 | duvelisib 0.066 | gandotinib -0.364 | tozasertib 0.04 | [7] 0.174 | doramapimod -0.081 | ispinesib -0.254

— the supplement of paper PMC10849652
